Data: PubChem BioAssay (EPA / NIEHS)
Calls of active or inactive are those of the source. The calls were made as follows: active = hit-call score of the fitted dose curve at least 0.9, where 1 is the maximum; inactive = score below 0.9.

Tests used:
[1] = ATG_CRE_CIS: Attagene CIS-FACTORIAL HepG2 Assay for human cAMP Responsive Element (CRE) binding protein 3 (AID 2282926); conditions: HepG2 CRE cis-reporter, Attagene multiplexed mRNA; actives raise or lower the signal
Procedure, shortened: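 Human liver HepG2, transient MRTU transfection, 24 h compound exposure. Total RNA → oligo(dT) RT → PCR → 6-FAM primer extension → HpaI cut → CE. Activity called both directions vs DMSO.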

[2] = ATG_DR4_LXR_CIS: Attagene CIS-FACTORIAL HepG2 Assay for human Liver X Receptor (LXR), DR4 submotif (AID 2282929); conditions: HepG2 Attagene DR4 cis-reporter, mRNA transcription; actives raise or lower the signal
Procedure, shortened: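 Endogenous factor activity at a DR4 cis-element is read as reporter mRNA in transiently transfected HepG2 cells. Exposure lasts 24 h; transcripts are amplified, fluorescently labelled and sized by capillary electrophoresis, with DMSO as baseline.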

[3] = target: Aryl hydrocarbon receptor (Homo sapiens) (UniProt P35869); test: ATG_Ahr_CIS: Attagene CIS-FACTORIAL HepG2 Assay for human Aryl Hydrocarbon Receptor (Ahr) (AID 2282930); conditions: HepG2 AhR cis-factorial reporter transcription; actives raise or lower the signal
Procedure, shortened: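 HepG2 cells transiently transfected with cis-element-driven multiplexed reporter units; endogenous AhR activity read as reporter mRNA 24 h after dosing, via RT-PCR, 6-FAM labelling, HpaI digestion and capillary electrophoresis. Bidirectional fit relative to DMSO.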

[4] = ATG_AP_1_CIS: Attagene CIS-FACTORIAL HepG2 Assay for human Activator Protein 1 (AP-1) (AID 2282931); conditions: HepG2 Attagene cis-factorial AP-1 reporter mRNA; actives raise or lower the signal
Procedure, shortened: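 Fluorescence of labelled PCR fragments separated by capillary electrophoresis gives reporter mRNA levels. HepG2 with transfected cis-regulated reporter units, 24 h exposure; DMSO serves as baseline for bidirectional curve fits.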

[5] = ATG_AP_2_CIS: Attagene CIS-FACTORIAL HepG2 Assay for human Activator Protein 2 (AP-2) (AID 2282932); conditions: HepG2 AP-2 cis-reporter, Attagene transcription factor profiling; actives raise or lower the signal
Procedure, shortened: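 Multiplexed mRNA reporter assay in HepG2: cis-regulated units report endogenous factor activity after 24 h treatment. Fluorescence from capillary electrophoresis of RT-PCR products gives the signal, with DMSO as baseline.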

[6] = ATG_BRE_CIS: Attagene CIS-FACTORIAL HepG2 Assay for human Bone Morphogenetic Protein (BMP) Response Element (BRE) (AID 2282933); conditions: HepG2 BMP response element reporter, Attagene transcription factor profiling; actives raise or lower the signal
Procedure, shortened: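 HepG2 cells transiently transfected with CIS reporter units (endogenous TF activity, BMP response element), dosed 24 h. Reporter mRNA quantified by RT-PCR, fluorescent labelling and capillary electrophoresis; bidirectional fit vs DMSO baseline.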

[7] = target: Transcription factor E2F1 (Homo sapiens) (UniProt Q01094); test: ATG_E2F_CIS: Attagene CIS-FACTORIAL HepG2 Assay for human E2F Transcription Factor 1 (AID 2282935); conditions: HepG2 Attagene cis-reporter, E2F reporter RNA transcripts; actives raise or lower the signal
Procedure, shortened: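 Measures reporter transcript levels via RT-PCR with capillary electrophoresis detection in HepG2 cells harboring cis-regulated reporter units; 24 h post-dose; bidirectional curve fitting with DMSO as baseline.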

[8] = ATG_E_Box_CIS: Attagene CIS-FACTORIAL HepG2 Assay for human Enhancer Box (E-box) (AID 2282936); conditions: HepG2 E-box cis-reporter transcription, actives raise or lower the signal
Procedure, shortened: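 First, HepG2 cells receive multiple cis-regulated reporter constructs by transient transfection. Next, chemicals are applied for 24 h. Finally, reporter mRNA is quantified via RT-PCR and capillary electrophoresis, with DMSO as baseline.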

[9] = ATG_M_61_CIS: Attagene CIS-FACTORIAL HepG2 Assay for M61 Transcription Factor (Internal Marker) (AID 2282937); conditions: HepG2 Attagene CIS-FACTORIAL M61 internal marker reporter; actives raise or lower the signal
Procedure, shortened: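 This endpoint serves as an internal background control within a multiplexed HepG2 cis-reporter panel. Cells are exposed for 24 h; reporter mRNA is amplified, fluorescently labelled and sized by capillary electrophoresis, with DMSO as negative control.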

[10] = ATG_EGR_CIS: Attagene CIS-FACTORIAL HepG2 Assay for human Early Growth Response 1 (EGR1) (AID 2282938); conditions: HepG2 Attagene CIS-FACTORIAL EGR reporter mRNA; actives raise or lower the signal
Procedure, shortened: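 HepG2, transient MRTU transfection (cis promoters), 24 h compound. RNA → RT (oligo-dT) → PCR → 6-FAM labelling → HpaI cut → CE fluorescence. Bidirectional fit, DMSO baseline.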

[11] = ATG_M_19_CIS: Attagene CIS-FACTORIAL HepG2 Assay for M19 Transcription Factor (Internal Marker) (AID 2282939); conditions: HepG2 Attagene CIS-FACTORIAL M19 internal marker reporter; actives raise or lower the signal
Procedure, shortened: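 HepG2 cells transiently transfected with cis-regulated multiplexed reporter units, dosed 24 h. Reporter mRNA quantified by RT-PCR and capillary electrophoresis; internal background marker fitted bidirectionally versus DMSO.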

[12] = ATG_ERE_CIS: Attagene CIS-FACTORIAL HepG2 Assay for Estrogen Response Element (ERE) (AID 2282940); conditions: HepG2 ERE cis-reporter, Attagene RNA transcript; actives raise or lower the signal
Procedure, shortened: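 HepG2 cells transiently transfected with multiplexed cis-element reporter units, measuring endogenous transcription factor activity; ERE reporter mRNA quantified after 24 h exposure by RT-PCR, fluorescent labelling, HpaI digestion and capillary electrophoresis. Bidirectional change versus DMSO.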

[13] = ATG_Ets_CIS: Attagene CIS-FACTORIAL HepG2 Assay for human Erythroblast Transformation Specific (ETS) (AID 2282941); conditions: HepG2 ETS cis-reporter transcription, actives raise or lower the signal
Procedure, shortened: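 HepG2 cells transiently transfected with cis-promoter reporter transcription units were dosed for 24 h; reporter mRNA was measured by RT-PCR, 6-FAM primer extension, HpaI digestion and capillary electrophoresis, with bidirectional fitting against DMSO baseline.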

[14] = target: Hepatocyte nuclear factor 3-beta (Homo sapiens) (UniProt Q9Y261); test: ATG_FoxA2_CIS: Attagene CIS-FACTORIAL HepG2 Assay for human Forkhead box A2 (FOXA2) (AID 2282942); conditions: HepG2 cis-reporter transcription factor activity, 24 h; actives raise or lower the signal
Procedure, shortened: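 Cells: HepG2, transient multiplex reporter transfection. Exposure 24 h. Detection: reporter-specific RT-PCR, fluorescent labelling, restriction digest, capillary electrophoresis. Analysis: bidirectional curve fit, DMSO as negative control.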

[15] = ATG_FoxO_CIS: Attagene CIS-FACTORIAL HepG2 Assay for human Forkhead box O (FoxO) (AID 2282943); conditions: HepG2 Attagene cis-reporter, FoxO element, mRNA; actives raise or lower the signal
Procedure, shortened: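 HepG2 cells transiently transfected with cis-element-driven reporter units report endogenous FoxO activity. After 24 h chemical exposure, reporter mRNA quantified by RT-PCR, fluorescent labeling, HpaI digestion and capillary electrophoresis; bidirectional fit versus DMSO.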

[16] = ATG_GATA_CIS: Attagene CIS-FACTORIAL HepG2 Assay for human GATA Binding Protein (AID 2282944); conditions: HepG2 GATA cis-element reporter, Attagene multiplex mRNA; actives raise or lower the signal
Procedure, shortened: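 HepG2 cells transiently transfected with multiplexed cis-element reporter units measure endogenous GATA activity; after 24 h compound exposure, reporter mRNA quantified by RT-PCR and capillary electrophoresis. Changes fitted in both directions vs DMSO.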

[17] = ATG_CMV_CIS: Attagene CIS-FACTORIAL HepG2 Assay for human CMV (Internal Marker) (AID 2282928); conditions: HepG2 CMV promoter reporter, transcription factor profiling; actives raise or lower the signal;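 also: endpoint acts as a background internal control marker rather than a target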
Procedure, shortened: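 HepG2 cells transiently transfected with multiple cis-regulated reporter units; 24 h compound exposure. Reporter mRNA quantified by RT-PCR, 6-FAM primer-extension labeling, HpaI digestion and capillary electrophoresis; bidirectional fitting against DMSO baseline.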

[18] = target: Retinoic acid receptor alpha (Homo sapiens) (UniProt P10276); test: ATG_DR5_RAR_CIS: Attagene CIS-FACTORIAL HepG2 Assay for human Retinoic Acid Receptor Alpha (RARE), DR5 submotif (AID 2282934); conditions: HepG2 Attagene cis-factorial RARE DR5 reporter, mRNA; actives raise or lower the signal;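 as to AC50: reporter responds to endogenous RAR alpha beta and gamma in HepG2 not RARA alone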
Procedure, shortened: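 HepG2 cells transiently transfected with multiplexed reporter units; DR5 cis-element drives reporter through endogenous transcription factors. After 24 h dosing, reporter mRNA quantified by RT-PCR, fluorescent labeling, HpaI digestion and capillary electrophoresis; bidirectional fitting versus DMSO.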

Measured: AC50

Chain of Transcription factor E2F1 (Homo sapiens) (Q01094 whole entry, looked up): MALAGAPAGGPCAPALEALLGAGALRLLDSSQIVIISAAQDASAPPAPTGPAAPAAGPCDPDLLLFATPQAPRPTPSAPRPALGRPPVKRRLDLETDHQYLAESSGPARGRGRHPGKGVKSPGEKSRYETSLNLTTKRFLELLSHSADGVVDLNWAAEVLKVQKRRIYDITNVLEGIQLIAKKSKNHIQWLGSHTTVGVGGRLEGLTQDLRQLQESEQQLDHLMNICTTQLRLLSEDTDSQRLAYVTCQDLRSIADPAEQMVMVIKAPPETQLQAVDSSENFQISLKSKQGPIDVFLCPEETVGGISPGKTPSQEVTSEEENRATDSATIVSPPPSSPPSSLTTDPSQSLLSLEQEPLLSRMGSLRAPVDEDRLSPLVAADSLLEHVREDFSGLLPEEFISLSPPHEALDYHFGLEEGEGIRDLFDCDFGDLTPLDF
Chain of Hepatocyte nuclear factor 3-beta (Homo sapiens) (Q9Y261 whole entry, looked up): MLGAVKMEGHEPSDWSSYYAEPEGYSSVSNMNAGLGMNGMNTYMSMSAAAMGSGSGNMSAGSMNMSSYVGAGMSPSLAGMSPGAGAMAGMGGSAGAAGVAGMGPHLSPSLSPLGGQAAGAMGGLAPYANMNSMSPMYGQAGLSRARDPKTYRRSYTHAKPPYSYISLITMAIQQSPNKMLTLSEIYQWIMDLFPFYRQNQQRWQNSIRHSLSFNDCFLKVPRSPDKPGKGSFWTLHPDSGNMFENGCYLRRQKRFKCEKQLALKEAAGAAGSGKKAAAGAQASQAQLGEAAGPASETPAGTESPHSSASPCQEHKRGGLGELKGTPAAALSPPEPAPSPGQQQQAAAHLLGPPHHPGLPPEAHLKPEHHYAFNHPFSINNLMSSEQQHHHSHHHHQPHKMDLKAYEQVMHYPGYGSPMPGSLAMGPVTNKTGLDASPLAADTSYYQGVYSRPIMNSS
Chain of Aryl hydrocarbon receptor (Homo sapiens) (P35869 whole entry, looked up): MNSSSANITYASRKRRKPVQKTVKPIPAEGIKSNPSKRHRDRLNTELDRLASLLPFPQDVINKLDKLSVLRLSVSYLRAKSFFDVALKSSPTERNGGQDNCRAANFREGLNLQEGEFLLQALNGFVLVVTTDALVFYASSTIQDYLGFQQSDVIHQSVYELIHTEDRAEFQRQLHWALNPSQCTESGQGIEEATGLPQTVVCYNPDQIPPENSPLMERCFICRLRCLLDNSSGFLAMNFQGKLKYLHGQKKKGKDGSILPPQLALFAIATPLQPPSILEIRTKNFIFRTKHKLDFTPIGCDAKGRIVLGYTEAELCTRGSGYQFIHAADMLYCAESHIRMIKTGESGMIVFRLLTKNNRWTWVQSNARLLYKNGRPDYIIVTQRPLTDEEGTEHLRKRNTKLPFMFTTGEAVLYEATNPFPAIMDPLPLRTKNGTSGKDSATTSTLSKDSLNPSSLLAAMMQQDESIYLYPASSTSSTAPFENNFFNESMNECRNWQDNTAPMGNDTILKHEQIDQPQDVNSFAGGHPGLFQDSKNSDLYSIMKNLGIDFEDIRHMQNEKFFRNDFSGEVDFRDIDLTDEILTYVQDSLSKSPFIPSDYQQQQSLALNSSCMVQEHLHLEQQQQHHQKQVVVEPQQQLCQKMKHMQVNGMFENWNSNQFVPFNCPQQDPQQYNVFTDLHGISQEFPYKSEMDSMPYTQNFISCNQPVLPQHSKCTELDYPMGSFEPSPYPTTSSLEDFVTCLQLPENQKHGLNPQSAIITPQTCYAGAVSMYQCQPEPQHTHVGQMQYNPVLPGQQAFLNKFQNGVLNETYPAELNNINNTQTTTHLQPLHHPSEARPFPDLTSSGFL
Chain of Retinoic acid receptor alpha (Homo sapiens) (P10276 whole entry, looked up): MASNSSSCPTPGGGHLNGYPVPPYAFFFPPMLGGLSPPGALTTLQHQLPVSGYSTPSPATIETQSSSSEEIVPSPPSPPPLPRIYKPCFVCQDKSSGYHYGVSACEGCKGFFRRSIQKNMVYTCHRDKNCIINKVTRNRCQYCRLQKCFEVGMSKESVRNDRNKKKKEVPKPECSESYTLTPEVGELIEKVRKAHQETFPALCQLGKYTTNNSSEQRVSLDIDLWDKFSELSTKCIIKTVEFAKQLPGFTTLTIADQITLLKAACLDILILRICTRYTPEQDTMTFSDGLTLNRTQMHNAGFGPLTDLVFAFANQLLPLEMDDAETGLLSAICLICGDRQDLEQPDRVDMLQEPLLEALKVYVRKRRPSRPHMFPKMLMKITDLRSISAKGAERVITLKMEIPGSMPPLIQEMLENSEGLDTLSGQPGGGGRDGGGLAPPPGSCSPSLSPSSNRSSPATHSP

CNC(=C[N+](=O)[O-])NCCSCc1ccc(CN(C)C)o1
not listed: [17] | [18]
inactive: all other assays above

CC(CO)(CO)[N+](=O)[O-]
not listed: [4] | [18]
inactive: all other assays above

CC(C)(CO)CO
not listed: [2] | [6] | [17] | [18]
inactive: all other assays above

CCC(C)(C)c1cc(O)c(C(C)(C)CC)cc1O
active: [1] 5.39 µM | [2] 26.7 µM | [10] 14.1 µM | [15] 10.1 µM | [16] 27.2 µM
not listed: [3] | [17] | [18]
inactive: all other assays above

NS(=O)(=O)c1cc(C(=O)O)c(NCc2ccco2)cc1Cl
not listed: [2] | [6] | [14] | [18]
inactive: all other assays above

CCC(C)COC(=O)CC(C)C (stereo not given)
not listed: [6] | [17] | [18]
inactive: all other assays above

CCOC(=O)CC(C)C
not listed: [13] | [18]
inactive: all other assays above

CCCCOCCOC(=O)c1ccccc1C(=O)OCCOCCCC
not listed: [2] | [3] | [9]
inactive: all other assays above

CCCCCCCCCC(=O)OCC
active: [1] 92.2 µM | [18] 63.2 µM
not listed: [3] | [6] | [9]
inactive: all other assays above

CC(O)CNCC(C)O (stereo not given)
not listed: [7] | [13] | [18]
inactive: all other assays above

O=C(O)CS
not listed: [4] | [18]
inactive: all other assays above

CCCC1CCOC(C)S1 (stereo not given)
not listed: [3] | [7] | [18]
inactive: all other assays above

CCCCOC(=O)C(C)OC(=O)CCC (stereo not given)
not listed: [2] | [4] | [17] | [18]
inactive: all other assays above

COc1cc(OC)c2ccc(=O)oc2c1
active: [2] 2.81 µM
not listed: [18]
inactive: all other assays above

Cc1cc(N)n(-c2ccccc2)n1
not listed: [2] | [3] | [9]
inactive: all other assays above

CCCCCCC(O)CCOC(C)=O (stereo not given)
not listed: [4] | [6] | [18]
inactive: all other assays above

N#CCCNCCC#N
not listed: [2] | [3] | [18]
inactive: all other assays above

CC(C)CCCC(C)(C)O
not listed: [9] | [17] | [18]
inactive: all other assays above

CC(CCO)CC(C)(C)C (stereo not given)
not listed: [4]
inactive: all other assays above
